Compounds with a hit are over-represented: about 3.5% of the library has one in this group of screens.
TEAD-YAP inh: TEAD-YAP interaction inhibition, primary screen, TEAD-YAP interaction inhibitor project, luminescence, HEK-TIYL cells | TEAD-Gal4/YAP UAS-luciferase luminescence | inhibition, % at 9.12 µM | 1.4% of 640,000 active | AID 1259422, 2018; in the data active = inhibition above about 32%;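 note: 0% = median of test compound wells and 100% = reference inhibitor wells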
FBW7 activator: FBW7 E3 ligase activators, primary screen, biochemical, AlphaScreen, human; AlphaScreen FBW7–phospho-cyclin E peptide binding, activator screen; normalized activity (activation), % at 26.1 µM; F-box/WD repeat-containing protein 7 (Homo sapiens), Q969H0; 0.13% of 650,000 active; AID 1259310, 2017; in the data active = normalized activity above about 1.9%;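 note: purified mutant Fbw7 with reduced substrate affinity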
MITF primary: MITF inhibitors, primary screen, biochemical, AlphaScreen, human. AlphaScreen MITF homodimerization, bead proximity signal. inhibition, % at 2.6 µM. 0.91% of 650,000 active. AID 1259374, 2018; in the data active = inhibition above about 50%;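 note: 0% = vehicle wells with protein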
Target sequence (O75030 whole entry, looked up): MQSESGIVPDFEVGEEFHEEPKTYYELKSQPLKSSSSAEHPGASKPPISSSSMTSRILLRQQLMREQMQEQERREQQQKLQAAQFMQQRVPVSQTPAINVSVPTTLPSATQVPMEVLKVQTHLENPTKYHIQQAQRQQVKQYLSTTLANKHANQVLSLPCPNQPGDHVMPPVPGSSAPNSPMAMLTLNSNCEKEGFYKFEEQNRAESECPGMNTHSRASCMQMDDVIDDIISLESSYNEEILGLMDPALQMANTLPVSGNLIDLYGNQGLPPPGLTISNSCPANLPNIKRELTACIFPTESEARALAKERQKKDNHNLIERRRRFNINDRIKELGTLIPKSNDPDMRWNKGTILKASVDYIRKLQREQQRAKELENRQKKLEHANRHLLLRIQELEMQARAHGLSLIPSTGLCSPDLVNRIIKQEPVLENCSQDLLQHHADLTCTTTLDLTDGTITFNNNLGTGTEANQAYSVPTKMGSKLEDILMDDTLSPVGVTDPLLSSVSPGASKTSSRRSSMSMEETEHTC
GPR151 ag: activators of human GPR151, primary screen, cell-based, PathHunter beta-arrestin, luminescence | activation, % at 11.2 µM | 1% of 650,000 active | PathHunter beta-arrestin GPR151 cells | G-protein coupled receptor 151 (Homo sapiens), Q8TDV0 | AID 1508602, 2020; in the data active = activation above about 4.9%;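 note: 0% = median of compound wells and 100% = cells with positive control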
* = called active by the depositor.

SMILES | TEAD-YAP inh | FBW7 activator | MITF primary | GPR151 ag
CCCCc1ccc(NC(=O)CSc2nncc(=O)n2N)cc1 | 7 | 0 | 1 | 0
Cn1ccc(CC(=O)N2CCc3ccc(NC(=O)c4ccccc4Cl)cc3C2)c1 | 43* | 0 | 1 | 0
CCCOc1ccc(/C(O)=C2/C(=O)C(=O)N(CCN(C)C)C2c2ccc(F)cc2)c(C)c1 (configuration not stated) | 9 | 1 | 11 | -1
COCCCNC(=O)C(=O)Nc1ccc(OC)cc1 | -14 | 0 | 1 | 0
COc1cccc(/C=N/NC(=O)C(=O)Nc2cccc(C(F)(F)F)c2)c1O | 59* | -3 | 6 | 1
Cc1cc(OCCCC(=O)NNC(=O)Cn2cnc3ccccc32)ccc1Cl | 8 | 0 | 8 | 1
COc1cccc(Nc2cc(C)nc3ccc(OC)cc23)c1 | 8 | 0 | 29 | 1
COc1cc(NC(=O)c2cccc(N3CCCC3CO)n2)cc(OC)c1OC (configuration not stated) | 35* | 0 | -1 | 0
CCN(CC)CCNC(=O)c1ccc(Nc2cc(Nc3ccccc3C(=O)NC)c(C(F)(F)F)cn2)c(OC)c1 | 64* | 0 | 9 | 0
COc1cc(C(=O)N/N=C/c2cc(Br)cc(Cl)c2O)cc(OC)c1OC | 58* | -1 | 27 | 1
COc1cc(NC(=O)c2cccc(-c3ccc(C(=O)NC4CC4)cc3)n2)cc(OC)c1OC | 34* | 0 | 6 | 1
O=C1CCCC2=C1C(c1ccc(F)c(Oc3ccccc3)c1)Nc1ccc(C(=O)c3ccccc3)cc1N2 (configuration not stated) | 8 | 0 | 2 | 2
Cc1c(C(=O)NCc2ccc(Cl)cc2)sc2ncn(CC(=O)N3CCCC(C)C3)c(=O)c12 (configuration not stated) | -3 | 0 | 2 | -2
CC(C)COC(=O)Nc1nnc(-c2ccc(Br)cc2)s1 | -6 | 0 | -7 | 0
CNC(=O)c1c(NC(=O)c2ccccc2)sc2c1CCC(C(C)(C)C)C2 (configuration not stated) | -22 | 0 | 9 | 0
Oc1ccccc1N1CCN(c2ncnc3sccc23)CC1 | 56* | 0 | 0 | -2
CN(C(=O)CCCl)c1nc(-c2ccccc2)cs1 | -1 | 0 | 23 | -1
Cc1ccc(-c2nnc(N3CCN(C(=O)CN4CCCC4)CC3)c3ccccc23)cc1 | 1 | 0 | 8 | 1
O=C(/C=C/c1ccccc1[N+](=O)[O-])Nc1ccccc1Cl | -60 | 0 | 10 | 4
COc1ccc(C2C=C(c3ccc(C)cc3)Nc3ncnn32)c(OC)c1OC (configuration not stated) | 47* | 0 | 15 | 0
C/C(=N\NC(=O)c1cc(-c2c(C)nn(-c3ccccc3)c2C)n[nH]1)c1ccccc1O | 44* | 0 | 7 | 4
COc1ccc(OC(C)C(=O)Nc2cccc(C)c2C)cc1 (configuration not stated) | 8 | 0 | 10 | 1
CN(C)/C=N/C1=C(C#N)C(c2ccc3c(c2)OCO3)c2ccc3ccccc3c2O1 (configuration not stated) | 45* | 0 | -7 | 1
CC1Cc2ccccc2N1C(=O)Cn1c(SCC(=O)N(C)C)nc2ccccc21 (configuration not stated) | 5 | 0 | 12 | -1
COc1cc(/C=C(\C#N)C(=O)c2ccc(O)c(O)c2)cc(I)c1O | -1 | 0 | 85* | -1
SMILES | TEAD-YAP inh | FBW7 activator | MITF primary | GPR151 ag
Cc1ccc(C(=O)Nc2ccc3c(c2)OCCO3)c(C)c1 | 89* | 0 | 2 | -5
CC1CCCCN1CCCNC(=O)CN1C(=O)/C(=C/c2ccccc2)Sc2ccccc21 (configuration not stated) | -9 | 0 | 0 | 0
COc1ccc2cc3c(N)nn(C(=O)c4ccc(F)cc4)c3nc2c1 | 36* | 0 | 11 | 1
COC(=O)c1ccccc1NC(=O)Cn1c(-c2nonc2N)nc2ccccc21 | 54* | 0 | 11 | 0
CSCCOC(=O)c1[nH]c2c(c1C)C(=O)CC(c1ccccc1)C2 (configuration not stated) | 45* | 0 | -2 | 2
COc1cc(Nc2nc(NCCO)c3ncn(-c4ccccc4)c3n2)cc(OC)c1OC | 28 | 0 | 0 | 0
COc1ccccc1N1CCN(C(=S)NCCN2CCOCC2)CC1 | 66* | 0 | 8 | -1
Cc1ccc(C)c(NC(=O)CSc2c[nH]c3ccccc23)c1 | -1 | 0 | -2 | -1
Cc1ccnc(NC(=O)C(C)N2Cc3ccccc3C2=O)c1 (configuration not stated) | 89* | 0 | -2 | 2
COc1ccc(-c2nc3ccc(C(=O)NCc4cccnc4)cc3nc2-c2ccc(OC)cc2)cc1 | 45* | 0 | 8 | 1
CCOC(=O)C1=C(C)NC(=O)NC1c1cc(Br)c(OCC(=O)O)c(OC)c1 (configuration not stated) | 3 | 0 | -1 | 0
COc1ccc(C2CC(c3ccc(C)cc3)n3nc(N)nc3N2)cc1 (configuration not stated) | -8 | 0 | -8 | -1
CC(=O)Nc1cccc(NC(=S)Nc2ccc(S(N)(=O)=O)cc2)c1 | 1 | 0 | -2 | 0
COc1ccc(CNCCN2CCOCC2)cc1 | -5 | 0 | -5 | -1
c1cc(Nc2ccc3nc[nH]c3c2)cc(Nc2ccc(N3CCOCC3)cc2)n1 | 1 | 0 | 24 | 1
CCOC(=O)CN=C(C)c1c(C)[nH]n(-c2nc3ccccc3s2)c1=O | 49* | 0 | 4 | -10
Cc1ccc(Nc2nnc(Sc3nnnn3-c3ccccc3)s2)cc1 | 53* | 1 | 7 | -1
Clc1ccc(-n2ncc3c(Nc4ccc(Br)cc4)ncnc32)cc1 | 42* | 0 | -2 | 1
CC(=O)c1c(C)[nH]c(-c2csc(NC3CCCCC3)n2)c1C | -4 | 1 | -9 | -1
CC(=O)N1c2ccc(-c3csc(NC(=O)c4ccncc4)n3)cc2CC1C (configuration not stated) | 68* | 0 | -9 | 0
Cc1nc2nc(CC(=O)NCc3ccccc3)nn2c(C)c1Cc1cccc(Cl)c1 | 55* | 0 | -4 | 0
Cn1c(N)c(C(=O)COC(=O)c2ccc(O)cc2)c(=O)n(C)c1=O | 1 | 0 | -3 | -1
c1ccc2c(c1)CCN(c1nc3ncnc(Nc4ccc(N5CCOCC5)cc4)c3[nH]1)C2 | 53* | 0 | -1 | -2
CCOc1ccc(CN2CCN(Cc3cccc(Oc4ccccc4)c3)CC2)cc1 | -1 | 0 | 27 | 1
Cc1nc(NCCC2=CCCCC2)c2cc(C)sc2n1 | 41* | 0 | -1 | 0
CCOC(=O)C(C#N)C1(O)C(=O)c2ccccc2C1=O (configuration not stated) | 9 | 1 | 57* | -1
CCCCN1C=CC(=C2C(=O)c3ccccc3C2=O)C=C1 | 96* | 1 | 18 | -8
O=C(O)c1cc(F)cc(S(=O)(=O)Nc2ccc(F)c(F)c2)c1 | -3 | 0 | 19 | -1
Cc1cc(C)nc(CCNC(=O)c2ccc(OC3CCN(Cc4ccccn4)CC3)cc2)n1 | -5 | 0 | 2 | -1
CCOC(=O)c1cc2c(c(CSc3nc4cc(C(=O)NCC5CCCO5)ccc4c(=O)n3Cc3ccco3)c1)OCOC2 (configuration not stated) | -13 | 0 | 3 | -2

High-throughput results deposited in PubChem BioAssay by The Scripps Research Institute Molecular Screening Center.
